Source: PubChem BioAssay (NMMLSC)
HRas wt GTP = modulators of GTP binding to human HRas wildtype; P01112; AID 759; GST-Ras wt beads, Bodipy-FL-GTP binding, flow cytometry; actives lie on both sides; 190,000 compounds, 0.14% hits; GTP binding activity, % at 10 µM;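 active = GTP binding activity at least 20% away from the 100% baseline, either lowered as inhibitor or raised as activator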
Target sequence (P01112 whole entry, looked up): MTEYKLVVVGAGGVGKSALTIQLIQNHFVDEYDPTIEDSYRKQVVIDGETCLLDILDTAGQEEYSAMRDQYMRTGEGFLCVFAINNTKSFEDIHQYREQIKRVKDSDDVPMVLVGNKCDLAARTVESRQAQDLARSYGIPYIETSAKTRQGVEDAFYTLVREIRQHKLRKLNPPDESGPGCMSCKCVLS
Rab7 wt modul = alters GTP binding to wildtype dog Rab7; GST-Rab7 beads, fluorescent GTP binding, flow cytometry; actives lie on both sides; untreated = 100%, excess cold GTP = 0%; GTP binding activity (percent of control), % at 10 µM; 190,000 compounds, 0.055% hits; AID 758;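 active = fluorescent GTP binding to Rab7 beads changed by at least 20 points from the 100% baseline, either direction, mostly lower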;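 note: median green fluorescence of bound Bodipy-FL-GTP per Rab7 bead population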
Rac1 mut GTP = modulators of GTP binding to human Rac1 activated mutant; P63000; GST-Rac1 activated beads, fluorescent GTP binding, flow cytometry; actives lie on both sides; 100% means binding = to untreated wells; percent activity (GTP binding), % at 10 µM; 190,000 compounds, 0.11% hits;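 active = GTP binding at least 20 percentage points away from the 100% baseline, in either direction, so actives lie on both sides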
Cdc42 wt GTP = changes GTP binding to wildtype human Cdc42. GST-Cdc42 beads, Bodipy-GTP binding, flow cytometry; actives lie on both sides. AID 761. 190,000 compounds, 0.2% hits. P60953. percent activity (GTP binding), % at 10 µM;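 active = percent activity GTP binding at least 20 points away from the 100% baseline, either down as inhibitor or up as activator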;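 note: median bead fluorescence of bound Bodipy-FL-GTP at 100 nM; below 100% means less GTP binding so inhibitor and above means activator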
Target sequence (P60953 whole entry, looked up): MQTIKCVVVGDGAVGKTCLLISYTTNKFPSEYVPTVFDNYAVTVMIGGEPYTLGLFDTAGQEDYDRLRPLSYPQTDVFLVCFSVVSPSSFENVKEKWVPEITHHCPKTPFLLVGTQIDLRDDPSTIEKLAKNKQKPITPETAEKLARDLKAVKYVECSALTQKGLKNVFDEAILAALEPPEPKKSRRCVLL
Rab2A wt mod = changes GTP binding to wildtype dog Rab2A, up or down | GST-Rab2 wt beads, Bodipy-GTP binding, flow cytometry | GTP binding activity, % at 10 µM | 190,000 compounds, 0.19% hits;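 active = GTP binding activity at least 20 points away from 100%, either lowered or raised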
Rac1 wt modul = alters GTP binding to wildtype human Rac1 | 190,000 compounds, 0.27% hits | GTP binding activity (% of control), % at 10 µM | AID 757 | GST-Rac1 beads, fluorescent GTP binding, flow cytometry; actives lie on both sides; 0 = cold GTP competed, 100 = untreated | P63000;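 active = GTP binding activity at least 20 points away from the 100% control level, either lower or higher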
Hits are given with their value; [ ] = another dose, or the depositor's remark. The list is not random: actives were taken first. Their share in the collection is about 0.4%.

What do the screens show for `NC(=O)CSc1cn(Cc2ccccc2)c2ccccc12`?
HRas wt GTP: inactive; Rab7 wt modul: inactive; Rac1 mut GTP: inactive; Cdc42 wt GTP: inactive; Rab2A wt mod: inactive; Rac1 wt modul: inactive

What do the screens show for `Cc1nc2cccc(C)n2c(=O)c1Cl`?
HRas wt GTP: inactive; Rab7 wt modul: inactive; Rac1 mut GTP: inactive; Cdc42 wt GTP: inactive; Rab2A wt mod: inactive; Rac1 wt modul: 120[activator]

Results for COc1ccc2nc(/C(C#N)=C\c3ccc(C(=O)O)cc3)[nH]c2c1 ?
HRas wt GTP: inactive; Rab7 wt modul: inactive; Rac1 mut GTP: inactive; Cdc42 wt GTP: 78; Rab2A wt mod: inactive; Rac1 wt modul: 77

How did OC(CN1CCN(Cc2ccc3c(c2)OCO3)CC1)c1c[nH]c2ccccc12 (centres undefined) do in these assays?
HRas wt GTP: inactive; Rab7 wt modul: inactive; Rac1 mut GTP: inactive; Cdc42 wt GTP: inactive; Rab2A wt mod: inactive; Rac1 wt modul: 122[activator]

What do the screens show for `CCN(CC)S(=O)(=O)c1ccc2oc(C(=O)N3CCCCCC3)c(C)c2c1`?
HRas wt GTP: inactive; Rab7 wt modul: inactive; Rac1 mut GTP: inactive; Cdc42 wt GTP: inactive; Rab2A wt mod: inactive; Rac1 wt modul: inactive

Results for O=C(CCc1ccccc1)Nc1ccc2ccccc2n1 ?
HRas wt GTP: inactive; Rab7 wt modul: inactive; Rac1 mut GTP: inactive; Cdc42 wt GTP: inactive; Rab2A wt mod: inactive; Rac1 wt modul: inactive

How did O=C(NC(=S)NCCCN1CCOCC1)c1cccc2ccccc12 do in these assays?
HRas wt GTP: inactive; Rab7 wt modul: inactive; Rac1 mut GTP: inactive; Cdc42 wt GTP: inactive; Rab2A wt mod: inactive; Rac1 wt modul: inactive

Results for CC(=O)N1Cc2cc([N+](=O)[O-])ccc2Oc2ccccc21 ?
HRas wt GTP: inactive; Rab7 wt modul: inactive; Rac1 mut GTP: inactive; Cdc42 wt GTP: inactive; Rab2A wt mod: inactive; Rac1 wt modul: inactive

How did CCOC(=O)c1cnc2nc(C)nn2c1N do in these assays?
HRas wt GTP: inactive; Rab7 wt modul: inactive; Rac1 mut GTP: inactive; Cdc42 wt GTP: inactive; Rab2A wt mod: inactive; Rac1 wt modul: inactive

How did O=C(CNCc1ccc(F)cc1)Nc1ccccc1[N+](=O)[O-] do in these assays?
HRas wt GTP: inactive; Rab7 wt modul: inactive; Rac1 mut GTP: inactive; Cdc42 wt GTP: inactive; Rab2A wt mod: inactive; Rac1 wt modul: inactive

What do the screens show for `CC(C)OC(=O)c1cccc(-c2ccc(C=O)o2)c1`?
HRas wt GTP: inactive; Rab7 wt modul: inactive; Rac1 mut GTP: inactive; Cdc42 wt GTP: inactive; Rab2A wt mod: inactive; Rac1 wt modul: inactive

What do the screens show for `O=C(/C=C\c1cccs1)N1CCN(Cc2ccc3c(c2)OCO3)CC1`?
HRas wt GTP: inactive; Rab7 wt modul: inactive; Rac1 mut GTP: inactive; Cdc42 wt GTP: inactive; Rab2A wt mod: inactive; Rac1 wt modul: inactive

Results for COc1ccc(N=C2NC(=O)/C(=C/c3ccc(O)c(OC)c3)S2)cc1 ?
HRas wt GTP: inactive; Rab7 wt modul: inactive; Rac1 mut GTP: inactive; Cdc42 wt GTP: inactive; Rab2A wt mod: inactive; Rac1 wt modul: inactive

What do the screens show for `Cc1c(Cl)cccc1NS(=O)(=O)c1ccc2c(c1)C1C=CCC1C(c1ccc(C(=O)O)cc1)N2` (centres undefined)?
HRas wt GTP: inactive; Rab7 wt modul: inactive; Rac1 mut GTP: 73; Cdc42 wt GTP: 78; Rab2A wt mod: inactive; Rac1 wt modul: inactive

What do the screens show for `CN(C)c1cccc2c(/C=N/O)ccc(N(C)C)c12`?
HRas wt GTP: inactive; Rab7 wt modul: inactive; Rac1 mut GTP: inactive; Cdc42 wt GTP: inactive; Rab2A wt mod: inactive; Rac1 wt modul: inactive

Results for CCCn1nc([N+](=O)[O-])c(C(C#N)c2nc3ccccc3o2)c(Cl)c1=O (centres undefined) ?
HRas wt GTP: inactive; Rab7 wt modul: inactive; Rac1 mut GTP: inactive; Cdc42 wt GTP: inactive; Rab2A wt mod: inactive; Rac1 wt modul: inactive

How did CC(C(=O)N1CCOCC1)N1C(=O)c2cccc3cccc(c23)C1=O (centres undefined) do in these assays?
HRas wt GTP: inactive; Rab7 wt modul: inactive; Rac1 mut GTP: inactive; Cdc42 wt GTP: inactive; Rab2A wt mod: inactive; Rac1 wt modul: inactive

What do the screens show for `CCOc1ccc(NCc2ccccc2OCc2cccc(F)c2)cc1`?
HRas wt GTP: inactive; Rab7 wt modul: inactive; Rac1 mut GTP: inactive; Cdc42 wt GTP: inactive; Rab2A wt mod: inactive; Rac1 wt modul: 129[activator]

What do the screens show for `O=C(Nc1nc(-c2ccc(S(=O)(=O)N3CCCC3)cc2)cs1)c1cccs1`?
HRas wt GTP: 71; Rab7 wt modul: inactive; Rac1 mut GTP: inactive; Cdc42 wt GTP: 71; Rab2A wt mod: 70; Rac1 wt modul: inactive

What do the screens show for `Cc1ccccc1NC(=O)CN1C(=O)S/C(=C\c2ccc(-c3cc(C(=O)O)ccc3C)o2)C1=O`?
HRas wt GTP: inactive; Rab7 wt modul: inactive; Rac1 mut GTP: inactive; Cdc42 wt GTP: 79; Rab2A wt mod: inactive; Rac1 wt modul: inactive

Results for Cc1cc2ncn(CCC(=O)NC3CCCC3)c2cc1C ?
HRas wt GTP: inactive; Rab7 wt modul: inactive; Rac1 mut GTP: inactive; Cdc42 wt GTP: inactive; Rab2A wt mod: inactive; Rac1 wt modul: inactive

What do the screens show for `Cn1/c(=N\NC(=O)c2ccccc2Cl)sc2ccccc21`?
HRas wt GTP: inactive; Rab7 wt modul: inactive; Rac1 mut GTP: inactive; Cdc42 wt GTP: inactive; Rab2A wt mod: inactive; Rac1 wt modul: inactive

What do the screens show for `COc1ccc(CNC(=O)C/C(C)=N/NC(=O)COc2ccccc2)cc1`?
HRas wt GTP: inactive; Rab7 wt modul: inactive; Rac1 mut GTP: inactive; Cdc42 wt GTP: inactive; Rab2A wt mod: inactive; Rac1 wt modul: inactive

Results for CC(C)(C)C(=O)OCC1OC(n2cnc(C(N)=O)n2)C(O)C1O (centres undefined) ?
HRas wt GTP: inactive; Rab7 wt modul: inactive; Rac1 mut GTP: inactive; Cdc42 wt GTP: inactive; Rab2A wt mod: inactive; Rac1 wt modul: 120[activator]

What do the screens show for `COc1ccc(N2CCN(CCNC(=O)c3ccc4c(c3)[nH]c(=S)n3c5ccccc5nc43)CC2)cc1`?
HRas wt GTP: inactive; Rab7 wt modul: inactive; Rac1 mut GTP: inactive; Cdc42 wt GTP: inactive; Rab2A wt mod: inactive; Rac1 wt modul: inactive

What do the screens show for `O=C(O)c1cccc(-n2cccc2/C=C2/NC(=O)N(c3ccc(Cl)cc3)C2=O)c1`?
HRas wt GTP: inactive; Rab7 wt modul: inactive; Rac1 mut GTP: 76; Cdc42 wt GTP: 72; Rab2A wt mod: 75; Rac1 wt modul: 67

Results for Cc1ccc2c(c1)c1nnc(SCC(=O)Nc3cccc(Cl)c3C)nc1n2CC(=O)O ?
HRas wt GTP: inactive; Rab7 wt modul: inactive; Rac1 mut GTP: inactive; Cdc42 wt GTP: inactive; Rab2A wt mod: inactive; Rac1 wt modul: 74

Results for COc1cc2[nH]c(=S)nc(NCc3ccccn3)c2cc1OC ?
HRas wt GTP: inactive; Rab7 wt modul: inactive; Rac1 mut GTP: inactive; Cdc42 wt GTP: inactive; Rab2A wt mod: inactive; Rac1 wt modul: 76

What do the screens show for `O=C(O)c1ccccc1SCc1ccc2c(c1)OCO2`?
HRas wt GTP: 123[activator]; Rab7 wt modul: 121[activator]; Rac1 mut GTP: 127[activator]; Cdc42 wt GTP: 135[activator]; Rab2A wt mod: 127[activator]; Rac1 wt modul: 135[activator]
